Test systems include DU-145 prostate; K-562 leukemia; MALME-3M melanoma; MDA-MB-231 breast; RXF 393 renal; SF-268 CNS; SF-295 CNS; SF-539 CNS; UACC-257 melanoma; M14 melanoma; HCT-15 colon; HT29 colon; SNB-75 CNS; SNB-19 CNS; PC-3 prostate; SK-MEL-5 melanoma; UACC-62 melanoma; LOX IMVI melanoma; SK-MEL-28 melanoma; U251 CNS.
What all share (test): NCI-60 one-dose screen, 48 h (100 = growth as untreated, 0 = no growth, -100 = all killed)
What all share (conditions): 10 µM unless noted

Compounds without any hit were thinned out: in the full panel of roughly 83,000, 20% have a hit.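 Percent growth is the endpoint: 0 to 100 indicates growth inhibition (40 means 60% inhibition), 0 means no net growth, and negative values indicate cell death.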 A number with no mark means an inactive call. The source made the active and inactive calls. How the source made its calls: active means growth percent below 10; inactive means the rest.

On to `O=C(CSc1nc2c(n1Nc1ccccc1)-c1ccccc1SC2)Nc1nccs1`, for which the growth was 105% in the test with DU-145 prostate; 84.8% in the test on K-562 leukemia; 101% with MALME-3M melanoma; 88.7% with MDA-MB-231 breast; 102% with RXF 393 renal; 96.2% with SF-268 CNS. Besides, the growth in the test with SF-295 CNS was 122%; in the test with SF-539 CNS, 97.2%; in the test with UACC-257 melanoma, 108%; in the test with M14 melanoma, 102%; in the test with HCT-15 colon, 87.5%; in the test on HT29 colon, 102%. The growth in the test with SNB-75 CNS was 69.7%; in the test with SNB-19 CNS it was 99.4%; with PC-3 prostate, 78.8%; in the test on SK-MEL-5 melanoma, 101%; in the test on UACC-62 melanoma, 83.3%; in the test on LOX IMVI melanoma, 97.1%. The growth in the test with SK-MEL-28 melanoma is 112%.

Turning to `O=C1SCN(Cc2ccccc2)CN1Cc1ccccc1`, the growth in the test with DU-145 prostate is 95.4%; in the test with K-562 leukemia it was 46.3%; with MALME-3M melanoma, 101%; in the test on MDA-MB-231 breast it was 86.9%; in the test with RXF 393 renal, 108%; with SF-268 CNS, 96.2%. Moreover, the growth is 110% with SF-295 CNS; 104% with SF-539 CNS; 70.9% in the test with UACC-257 melanoma; 99.1% in the test on M14 melanoma; 98% in the test on HCT-15 colon; 90.4% with HT29 colon. Moreover, the growth was 91% in the test with SNB-75 CNS; 108% in the test with SNB-19 CNS; 99.5% in the test with U251 CNS; 92.8% with SK-MEL-5 melanoma; 89.6% with UACC-62 melanoma; 70.2% with LOX IMVI melanoma. Moreover, the growth in the test with SK-MEL-28 melanoma is 111%.

In the case of `Cc1ccc(NC(=O)c2cc(NCc3cc(O)ccc3O)ccc2O)cc1`, the growth in the test on DU-145 prostate is 106%; in the test on K-562 leukemia, 70.9%; with MALME-3M melanoma, 97.9%; with MDA-MB-231 breast, 78.5%; with RXF 393 renal it was 87.5%; with SF-268 CNS it was 83.5%. The growth with SF-295 CNS is 116%; in the test with SF-539 CNS it was 84.3%; in the test on UACC-257 melanoma it was 78.9%; with M14 melanoma it was 107%; in the test with HCT-15 colon it was 86.3%; in the test on HT29 colon, 82.9%. Besides, the growth in the test with SNB-75 CNS is 97.8%; in the test with SNB-19 CNS, 99.8%; with PC-3 prostate, 74%; in the test with SK-MEL-5 melanoma it was 88.6%; in the test on UACC-62 melanoma, 81.9%; in the test with LOX IMVI melanoma, 94.7%. In the test on SK-MEL-28 melanoma, the growth is 108%.

As for `COc1ccc(C2c3cccn3-c3ccccc3N2C(C)=O)cc1` (stereo not drawn), the growth in the test on DU-145 prostate was 108%; with K-562 leukemia it was 42%; in the test on MALME-3M melanoma, 93%; in the test with MDA-MB-231 breast, 103%; in the test on RXF 393 renal, 99.2%; in the test with SF-268 CNS it was 95.8%. In addition, the growth with SF-295 CNS was 98.7%; with SF-539 CNS it was 108%; in the test on UACC-257 melanoma, 109%; with M14 melanoma, 96.2%; in the test on HCT-15 colon, 87.7%; in the test with HT29 colon, 115%. In addition, the growth in the test with SNB-75 CNS is 77.4%; with SNB-19 CNS, 100%; in the test on U251 CNS, 106%; with UACC-62 melanoma, 86.3%; in the test with LOX IMVI melanoma it was 96.1%; with SK-MEL-28 melanoma, 108%.

With `CS(=O)(=O)c1ccc(C(=O)N/N=C/c2cccc3ccccc23)cc1`, the growth was 88.8% in the test with DU-145 prostate; 27.8% in the test on K-562 leukemia; 69.7% in the test on MALME-3M melanoma; 97.1% in the test with MDA-MB-231 breast; 99.3% with RXF 393 renal; 85.7% with SF-268 CNS. Moreover, the growth in the test with SF-295 CNS is 76%; in the test with SF-539 CNS it was 89.3%; in the test on UACC-257 melanoma, 41.1%; in the test on M14 melanoma, 66.8%; with HCT-15 colon it was 49.8%; with HT29 colon, 49.5%. Moreover, the growth with SNB-75 CNS is 89.7%; in the test with SNB-19 CNS it was 79.8%; in the test with PC-3 prostate, 78.8%; in the test with SK-MEL-5 melanoma, 67.2%; in the test with UACC-62 melanoma, 61.6%; in the test with LOX IMVI melanoma it was 72.4%. Further, the growth in the test on SK-MEL-28 melanoma was 89.4%.

For `COc1ccc(N=C2CSc3nnc(-c4cc(F)c(Cl)cc4Cl)n3N2)cc1`, the growth in the test on DU-145 prostate was -48.9% (active); in the test on K-562 leukemia, -58.4% (active); in the test with MALME-3M melanoma, -45.1% (active); in the test on MDA-MB-231 breast, -4.51% (active); in the test with RXF 393 renal, -52.7% (active); with SF-268 CNS it was 7.12% (active). Moreover, the growth with SF-295 CNS was -16.2% (active); with SF-539 CNS, -67.3% (active); with UACC-257 melanoma, 38.5%; with M14 melanoma, -44.7% (active); in the test with HCT-15 colon, 5.01% (active); with HT29 colon, -66.9% (active). In addition, the growth in the test with SNB-75 CNS is -60.6% (active); in the test with SNB-19 CNS, 0.21% (active); with PC-3 prostate, -55% (active); in the test on SK-MEL-5 melanoma it was -63.1% (active); in the test on UACC-62 melanoma it was 20.9%; with LOX IMVI melanoma, -42.1% (active). Also, the growth in the test on SK-MEL-28 melanoma is -31.3% (active).

As to `CCOC(=O)C(CCCCC(NC(C)=O)(C(=O)OCC)C(=O)OCC)(NC(C)=O)C(=O)OCC`, the growth in the test on DU-145 prostate is 113%; in the test with K-562 leukemia it was 108%; with MALME-3M melanoma, 108%; in the test on MDA-MB-231 breast it was 111%; with RXF 393 renal, 102%; in the test with SF-268 CNS, 100%. Also, the growth with SF-295 CNS is 99.3%; in the test with SF-539 CNS it was 109%; in the test on M14 melanoma, 105%; with HCT-15 colon, 106%; in the test with HT29 colon, 100%; with SNB-75 CNS, 95.3%. Besides, the growth was 110% in the test on SNB-19 CNS; 101% in the test with PC-3 prostate; 104% with SK-MEL-5 melanoma; 99.5% in the test with UACC-62 melanoma; 98.3% in the test on LOX IMVI melanoma; 97% with SK-MEL-28 melanoma.

For `COc1ccc(-c2ccc(-c3ccc(C(=N)N)s3)s2)cc1`, the growth in the test on DU-145 prostate is -95.5% (active); in the test on K-562 leukemia it was -21.5% (active); in the test on MALME-3M melanoma, -61.4% (active); with MDA-MB-231 breast it was -79.9% (active); in the test on RXF 393 renal, -57.5% (active); in the test with SF-268 CNS, -61.3% (active). Besides, the growth in the test on SF-295 CNS is -77.6% (active); in the test on SF-539 CNS, -75.5% (active); in the test on M14 melanoma, -55.1% (active); in the test with HCT-15 colon, -73.7% (active); in the test with HT29 colon it was -81.9% (active); in the test with SNB-75 CNS, -84.2% (active). The growth was -61.9% (active) with SNB-19 CNS; -70.3% (active) in the test with U251 CNS; -92.8% (active) in the test with PC-3 prostate; -97.8% (active) in the test with SK-MEL-5 melanoma; -91% (active) in the test on UACC-62 melanoma; -74.7% (active) in the test with LOX IMVI melanoma. Further, the growth with SK-MEL-28 melanoma was -75.5% (active).

As for `N=C(N)c1ccc(-c2ccc(-c3cccs3)s2)cc1F`, the growth was -77.4% (active) in the test with DU-145 prostate; -6.25% (active) in the test with K-562 leukemia; -73.4% (active) in the test with MALME-3M melanoma; -74.1% (active) with MDA-MB-231 breast; -92.6% (active) in the test with RXF 393 renal; -77.1% (active) with SF-268 CNS. Also, the growth is -71.2% (active) in the test on SF-295 CNS; -93.9% (active) in the test on SF-539 CNS; -78.3% (active) in the test with M14 melanoma; -66.8% (active) in the test on HCT-15 colon; -82.1% (active) in the test on HT29 colon; -96.5% (active) with SNB-75 CNS. Also, the growth with SNB-19 CNS is -65.1% (active); in the test with U251 CNS, -86.6% (active); in the test on SK-MEL-5 melanoma it was -98% (active); in the test on UACC-62 melanoma it was -79.7% (active); with LOX IMVI melanoma, -76.7% (active); in the test on SK-MEL-28 melanoma, -96% (active).

(Values after PubChem BioAssay (NCI).)
